Bioassay records (PubChem)
Rows were chosen to be rich in hits. Some 4.5% of all compounds tested hit in one or more screens of this group.
DAX1 inh-1 – inhibitors of DAX1 repression of SF-1 activated StAR promoter; HEK293T StAR-luciferase reporter, SF-1/DAX-1 repression relief; inhibition, % at 6.8 µM; actives 1.1% (n = 370,000); AID 652010;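 active = inhibition above the mean over all tested compounds plus 3 SD, cut at about 3.6% in these data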;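 also: 0% = DAX-1 cells with DMSO and 100% = cells lacking DAX-1 with DMSO; higher inhibition means more luminescence from relief of DAX-1 repression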
FXN GAA850 act – frataxin GAA850 promoter activation; HEK293 lucGAA850 FXN promoter luciferase reporter, 24 h; percent of 10 µM SAHA response; activation, % at 6 µM; actives 0.56% (n = 360,000); AID 540364;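 active = activation above the average of all compounds screened plus 3 SD, cutoff fixed separately per campaign, cut at about 7.5% in these data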;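 also: 0% = DMSO wells and 100% = 10 µM SAHA wells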
hcDAF12 agonist – activates DAF-12 receptor from parasite H. contortus; HEK293 hcDAF-12 lit1-tk-luc reporter, luminescence; 0% DMSO, 100% Δ7-dafachronic acid; activation, % at 6.8 µM; actives 1.4% (n = 370,000);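 active = activation above the mean of all tested compounds plus 3 SD, cut at about 5.5% in these data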;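 also: 100% = response to 3 µM Δ7-dafachronic acid high control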
DAX1 inh-2 – NR0B1 (DAX1) inhibition. P51843. HEK293 Gal4-DAX1 luciferase reporter, luminescence. inhibition, % at 6.75 µM. actives 0.99% (n = 340,000). AID 504766;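 active = inhibition above the mean over all tested compounds plus 3 SD, cut at about 4.2% in these data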;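 also: 0% = DAX1-transfected cells with DMSO and 100% = empty-vector control cells with DMSO; inhibition shows as a rise in luminescence from relieved DAX1 repression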
Target sequence (P51843 207-470 limits assumed): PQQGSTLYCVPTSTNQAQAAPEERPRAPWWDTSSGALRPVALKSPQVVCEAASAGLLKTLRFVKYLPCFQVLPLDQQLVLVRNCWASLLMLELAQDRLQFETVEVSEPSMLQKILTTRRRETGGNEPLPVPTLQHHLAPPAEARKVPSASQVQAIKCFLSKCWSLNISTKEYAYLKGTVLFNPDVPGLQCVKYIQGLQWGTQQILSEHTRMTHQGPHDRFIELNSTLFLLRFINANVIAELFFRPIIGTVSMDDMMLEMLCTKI
hgDAF-12 ag – hgDAF-12 agonism, primary luciferase screen | HEK293 GAL4-hgDAF12 UAS-luciferase reporter, agonist luminescence; normalized to butyrate control | actives 1.8% (n = 370,000) | activation, % at 6.8 µM;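 active = activation above a cutoff set at the mean of all screened compounds plus 3 SD, cut at about 10% in these data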;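 also: 0% = DMSO wells and 100% = sodium butyrate wells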
ssDAF-12 act – activators of S. stercoralis DAF-12 nuclear receptor; HEK293 ssDAF-12/GRIP1 lit1-tk-luc reporter, luminescence; % of 3 µM dafachronic acid response; activation, % at 6.8 µM; actives 1% (n = 370,000); AID 652126;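 active = activation above the mean over all tested compounds plus 3 SD, cut at about 0.9% in these data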;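 also: 0% = DMSO-only wells and 100% = 3 µM delta7-dafachronic acid wells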
Numbers without * were called inactive; nt = no result given.

SMILES	DAX1 inh-1	FXN GAA850 act	hcDAF12 agonist	DAX1 inh-2	hgDAF-12 ag	ssDAF-12 act
CN(C)CCN1C(=O)C(=O)/C(=C(/O)c2ccc3c(c2)OCCO3)C1c1ccccn1 (stereo unspecified)	0	1	1	5.2*	4	-1
CCOC(=O)CC[C@@]1(C(=O)OCC)C[C@@H](CC(=O)NCc2ccc(OC)c(OC)c2)C(=O)N2CCCC=C21	0	nt	-1	nt	-2	-1
COc1ccc(CNS(=O)(=O)CC2NCCc3ccccc32)cc1 (stereo unspecified)	0	nt	-2	nt	1	-1
O=C(O)CCN1C(=O)/C(=C/c2ccc(F)cc2F)SC1=S	nt	nt	0	nt	0	1
O=C(NCCc1ccccc1)OCc1cn(Cc2cccc(Cl)c2)nn1	0	nt	-1	nt	2	-2
Cc1ccc(NC(=O)CNC(=O)COc2ccccc2)nc1	2	-2	0	0	0	-1
O=S(=O)(c1cccs1)N1CN(Cc2ccccc2)c2nc3ccccc3nc21	0	2	1	0	1	-1
N=C(N)c1ccc(Cl)cc1	0	1	-1	0	-4	-1
Brc1ccccc1-n1nnc(-c2cnc3ccccc3c2)n1	5.2*	4	17*	1	13*	3.5*
CC(C)C(NC(=O)c1ccc(F)cc1)C(=O)NCC1CCCO1 (stereo unspecified)	0	2	1	0	0	-1
CCC1=NN2C(=N)/C(=C\c3cccn3-c3ccc(Br)cc3)C(=O)N=C2S1	0	2	0	4.7*	1	-1
CC(C)CN1C(=O)C[C@]2(C(=O)N(C)c3ccc(NS(=O)(=O)C4CC4)cc32)C1c1ccccc1 (stereo partly specified)	-1	nt	-1	nt	-1	0
O=c1[nH]c2ccccc2nc1Cc1ccccc1	0	0	2	-1	-2	-2
CN=C(Nc1ccc(C(=O)OC)s1)c1ccc(Cl)cc1	0	-1	-2	1	4	-2
O=[N+]([O-])c1cc(S(=O)(=O)Nc2ccccc2)ccc1Nc1ccccc1	-1	2	0	1	0	1.6*
COc1cc2cc3c(N)c(C(=O)NCc4ccco4)sc3nc2cc1OC	nt	4	nt	0	nt	nt
Cc1nn(C)c(C)c1NC(=O)CCl	-1	3	4	1	-7	1.2*
COc1ccc(NC(=S)c2ccc(N(C)C)cc2)cc1	3.8*	4	4	2	9	0
CCCCNC(=O)C[C@H]1C[C@@]2(C(=O)OC)C(=C[C@H](C3CCCC3)O[C@@H]2C)N(CCc2ccc(OC)c(OC)c2)C1=O	-1	nt	-3	nt	-1	-1
CN(C)N=Nc1ccc(S(N)(=O)=O)cc1	0	3	0	0	-2	-2
CCOc1cc(C(=O)N(C)CC(=O)Nc2cccc(F)c2)ccc1OCC(=O)N1CCCCC1	-1	-1	4	-1	3	1.3*
CC(=C/c1ccccc1)/C=N/n1c(C)n[nH]c1=S	0	4	-1	4.7*	2	-1
COc1cccc(N2CCN(c3ccc(N4C(=O)CCC4=O)cc3[N+](=O)[O-])CC2)c1	-1	1	-1	6.6*	2	-1
Cc1cc2nc(-c3ccccc3O)[nH]c2cc1C	4.1*	4	5.8*	2	12*	1
CS(=O)(=O)c1ccc2nc(NC(=O)Oc3ccccc3)sc2c1	-1	1	-2	2	3	-1
SMILES	DAX1 inh-1	FXN GAA850 act	hcDAF12 agonist	DAX1 inh-2	hgDAF-12 ag	ssDAF-12 act
Cc1ccccc1NC(=O)c1nc(S(C)(=O)=O)ncc1Cl	0	18*	0	2	-4	0
Cc1ccc(-n2c(C)nc3ccsc3c2=O)cc1	0	1	0	1	1	-1
O=C(c1ccccc1Cl)N1CCC(Oc2cccnc2)CC1	-1	nt	-3	nt	3	-2
CC1CCCCN1C(=O)COC(=O)c1ccc(=O)n(Cc2ccccc2)n1 (stereo unspecified)	-1	1	2	-1	2	-1
CCOC(=O)Cc1csc(-n2sc3ccccc3c2=O)n1	0	-4	6.3*	2	1	0
CCc1ccc(OC(C)C(=O)N(Cc2ccco2)C2CCS(=O)(=O)C2)cc1 (stereo unspecified)	1	1	0	-1	1	-1
COc1ccc(-c2csc(NC(=O)C3=COCCO3)n2)c(OC)c1	3.9*	5	0	0	5	0
O=C(O)c1cc(=O)c2cc(Cl)ccc2o1	-1	0	0	0	0	-1
CCOc1ccc(NC(=S)NCCCc2ccccc2)cc1	0	1	0	0	2	-1
CC(Sc1nnc(C2CC2)n1-c1ccccc1)C(=O)N1CCCC1 (stereo unspecified)	0	1	0	1	13*	-1
COC1C(O)C(O)C(O)C(O)C1O (stereo unspecified)	0	-2	0	4.9*	0	-1
CC(C)C(=O)NNC(=O)c1csc(CS(=O)(=O)c2ccc(Cl)cc2)n1	0	-1	0	0	-2	0
O=C(CCn1c(=S)oc2ccccc21)NC1CCCCC1	0	0	0	4	3	5.3*
COc1ccccc1OCc1cc(C(=O)N2CC3C[C@@H]4CC2C[C@H](C3)C4)no1	3.7*	3	1	2	12*	-1
COc1cccc(C(=O)Nc2nnc(SCC(=O)NC3CC3)s2)c1	0	2	1	0	0	-1
COc1cccc(NC(=O)C(=O)NCCC2CCCCN2S(=O)(=O)c2cccs2)c1 (stereo unspecified)	4.1*	4	2	1	7	-1
COc1ccccc1NC(=O)Cn1nnc(-c2ccccc2NC(=O)c2cc3ccccc3oc2=O)n1	3	3	14*	2	7	1
Cc1nc(NC(=O)c2ccccc2O)sc1C	1	2	1	3	5	-1
CCOc1ccccc1C(=O)Nc1ccccc1-c1ccccc1	0	0	5.7*	0	-1	-1
CC(=O)NC(=S)Nc1sc2c(c1C(N)=O)CCC(C)C2 (stereo unspecified)	2	6	3	5.0*	10	1
